Source: PubChem (National Center for Advancing Translational Sciences (NCATS))
Only some compounds are listed: those with a hit (about 7.4% of all), similar ones and a draw of the others.
NPC1 prom act = activators of NPC1 promoter; Potency, µM (highest dose often 9.22 µM), for the others: at the highest dose activation, usual class: activators; Huh7 NPC1 promoter luciferase reporter, 24 h; 320,000 tested, 2.4% active; further: % of control where 0% means no effect; nearly all actives have a fitted effect of over 60% in size
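Readout is luciferase luminescence, reflecting NPC1 promoter activation in stably transfected Huh7 cells after 24 h compound exposure at 37 °C in reduced-serum medium with 10% FBS.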
FLuc counter = inhibits or activates purified firefly luciferase, miR-21 counter-screen; P08659; purified FLuc, Km substrates, luminescence inhibition; Potency, µM (titrated, usually from 57.5 µM), without a hit: at the top dose activity change, negative = inhibition, actives largely listed as inhibitors; 360,000 tested, 6.9% active; AID 588342;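 further: plate controls were vehicle for no effect and reference inhibitor for full effect; nearly all actives have a fitted effect of over 55% in size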
Target sequence (P08659 whole entry, looked up): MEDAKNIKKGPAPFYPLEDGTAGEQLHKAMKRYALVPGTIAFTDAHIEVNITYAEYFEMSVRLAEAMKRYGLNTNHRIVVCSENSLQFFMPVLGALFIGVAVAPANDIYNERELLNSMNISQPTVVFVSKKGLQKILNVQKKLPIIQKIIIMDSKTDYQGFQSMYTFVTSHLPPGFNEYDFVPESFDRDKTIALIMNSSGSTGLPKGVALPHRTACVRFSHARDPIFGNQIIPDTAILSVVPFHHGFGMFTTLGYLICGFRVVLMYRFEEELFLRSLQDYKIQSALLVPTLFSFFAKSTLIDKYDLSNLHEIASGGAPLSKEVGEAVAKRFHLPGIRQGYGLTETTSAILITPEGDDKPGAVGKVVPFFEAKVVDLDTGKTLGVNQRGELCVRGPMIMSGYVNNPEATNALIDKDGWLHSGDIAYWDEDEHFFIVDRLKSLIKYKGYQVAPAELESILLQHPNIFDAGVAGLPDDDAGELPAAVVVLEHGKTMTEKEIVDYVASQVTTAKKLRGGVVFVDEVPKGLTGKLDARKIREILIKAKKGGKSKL
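Purified P. pyralis luciferase, 10 nM final, with Km-level 10 uM D-luciferin and 10 uM ATP in 50 mM Tris acetate pH 7.5, 10 mM Mg acetate, 0.01% Tween-20, 0.05% BSA; 6-point qHTS titration about 60 µM downward; luminescence read.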
p53 reactivation = re-activators of mutant p53; H1299 p53-A138V BP100-luciferase reporter, luminescence, 24 h; Potency, µM (top dose mostly 92.2 µM), inactives show at the highest dose activity change, positive = activation, actives largely listed as activators; 320,000 tested, 0.063% active; AID 504706; further: % of control where 0% means no effect; nearly all actives have a fitted effect of over 45% in size
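H1299 (p53-null), stable ts p53-A138V + BP100-Luc; 1000 cells/well, Opti-MEM/10% FBS; cpd 4 pt, 1:5; 24 h, 37 deg C, 5% CO2; detection reagent 10 min RT; luminescence.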
ELG1 genotox = genotoxicity induction in ELG1-luciferase HEK293T cells; 330,000 tested, 1.3% active; Potency, µM (doses to about 46 µM), for the others: top-dose activity change, positive = activation, hits mostly activators; HEK293T ELG1-luciferase reporter, luminescence, 16 h; further: % of control where 0% means no effect; nearly all actives have a fitted effect of over 60% in size
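HEK293T cells expressing luciferase-tagged ELG1 were treated with compound or DMSO for 16 hr at 37°C. Luciferase activity was then read after 30 min with ONE-Glo at room temperature; rising signal flags genetic stress.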
SMN2 splice up = enhancers of SMN2 splice variant expression; HEK293 SMN2-luciferase splicing reporter, luminescence, 30-36 h; Potency, µM (titrated, usually from 46.1 µM), without a hit: at the highest dose activity change, positive = activation, actives largely listed as activators; 210,000 tested, 2.8% active; AID 1458; further: % of control where 0% means no effect; nearly all actives have a fitted effect of over 55% in size
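qHTS luciferase splicing reporter: luminescence rises when SMN2 exon 7 is included in transfected HEK293 cells. Compound exposure lasted 30-36 h at 37C, with 4.5 mM final sodium butyrate as control, followed by a ONE-Glo read.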
Rab9 prom act = Rab9 promoter activation | Huh7 Rab9 promoter-luciferase reporter, luminescence, 24 h | Potency, µM (highest dose often 9.22 µM), without a hit: at the highest dose activation, negative = inhibition, hits mostly activators | 320,000 tested, 2.8% active; further: % of control where 0% means no effect; nearly all actives have a fitted effect of over 60% in size
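Luminescence from Amplite-detected luciferase (10 minutes, ambient) reports Rab9 promoter activation. Before that, stable Rab9-luciferase Huh7 cells (1500/well, reduced-serum OP-MEM I plus 10% FBS) were exposed to compound for 24 hours at 37C.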
Numbers without * were called inactive; [ ] = another dose, or the depositor's remark. The call rests on the fitted dose curve; in most records, active means well fitted curve in the direction sought with a large enough effect; inconclusive means small, poorly fitted or top-dose-only effect, or another doubt; inactive means no such curve, though single readings can be large; an effect the other way counts as inactive or inconclusive. Potency means the concentration at half of the fitted maximal effect.

What do the screens show for `O=C(CNCc1ccccc1Cl)Nc1ccc2c(c1)OCCO2`?
NPC1 prom act: 3.16µM*; FLuc counter: 21.3µM*; p53 reactivation: 7.9%; ELG1 genotox: inconclusive; Rab9 prom act: 2.82µM*

How did Cc1ccc2nc(-c3ccc(NC(=O)COC(=O)c4ccco4)cc3)sc2c1 do in these assays?
NPC1 prom act: 0.447µM*; FLuc counter: 10.7µM*; ELG1 genotox: 2.91µM*; SMN2 splice up: 2.24µM*; Rab9 prom act: 0.316µM*

What do the screens show for `CC(C(=O)NCc1cccc(Br)c1)n1ncn2cccc2c1=O` (stereo not given)?
FLuc counter: 13.5µM*

What do the screens show for `Cc1c(Cl)cccc1-n1ncc(C(=O)N2CCc3ccccc3C2)c1C1CCN(C(=O)OC(C)(C)C)CC1`?
FLuc counter: 3.9%

How did Cc1cc(C)n(-c2ccc(C(=O)Nc3ccc4c(c3)OCCO4)cc2)n1 do in these assays?
NPC1 prom act: inconclusive; FLuc counter: 8.49µM*; p53 reactivation: 17.0%; ELG1 genotox: inconclusive; SMN2 splice up: 16.7%; Rab9 prom act: inconclusive

What do the screens show for `N#CCSc1ccc2nc(-c3ccccc3)cn2n1`?
NPC1 prom act: 2.82µM*; FLuc counter: 7.57µM*; p53 reactivation: inconclusive; ELG1 genotox: inconclusive; Rab9 prom act: 2µM*

How did N#CCCCC#Cc1ccc2c(c1)COc1c3ccccc3nn1-2 do in these assays?
NPC1 prom act: 0.708µM*; FLuc counter: 0.19µM*; p53 reactivation: 20.2%; ELG1 genotox: inconclusive; Rab9 prom act: 0.1µM*

What do the screens show for `O=C(Nc1ccc2c(c1)OCCO2)c1ccc2ccccc2n1`?
NPC1 prom act: 0.1%; FLuc counter: 2.13µM*; p53 reactivation: inconclusive; ELG1 genotox: inconclusive; SMN2 splice up: 11.2µM*; Rab9 prom act: 4.47µM*

What do the screens show for `O=c1c2ccccc2nc(-c2ccc(Cl)cc2)n1CCCOc1ccccc1F`?
FLuc counter: 0.8%; SMN2 splice up: -10.7%

How did Cc1ccc(Cn2c(CN3CCC(C(=O)NCCc4ccccc4)CC3)cc3ccccc32)cc1 do in these assays?
FLuc counter: -1.6%

What do the screens show for `CC(C)[C@@H](CO)NC(=O)c1ccc2c3n(nc2c1)-c1ccccc1CO3`?
NPC1 prom act: 0.501µM*; FLuc counter: 1.69µM*; p53 reactivation: 9.7%; ELG1 genotox: inconclusive; Rab9 prom act: inconclusive

How did COc1ccc(-c2nc3sc(CCNC(=O)Cc4ccc(F)cc4)c(C)n3n2)cc1 do in these assays?
FLuc counter: -20.6%

What do the screens show for `Cc1ccc2c(c1)N(CC(=O)NCc1cccc(Cl)c1)C(=O)c1cccnc1O2`?
FLuc counter: -9.0%

What do the screens show for `C/C(C/C(C)=C1/SC(=S)NC1=O)=C1\SC(=S)NC1=O`?
NPC1 prom act: -4.3%; FLuc counter: 26.9µM*; p53 reactivation: -3.8%; ELG1 genotox: 0.3%; SMN2 splice up: 0.9%; Rab9 prom act: -0.2%

Results for Cc1cc(O)c(-c2cc(C(=O)NCc3ccc4c(c3)OCO4)[nH]n2)cc1C ?
NPC1 prom act: 0.3%; FLuc counter: -0.2%; p53 reactivation: -1.2%; ELG1 genotox: 1.0%; SMN2 splice up: -0.9%; Rab9 prom act: 0.7%

How did O=C(N/N=C/c1ccc2c(c1)OCO2)c1sc2cccc(Cl)c2c1Cl do in these assays?
NPC1 prom act: -2.7%; FLuc counter: 3.9%; p53 reactivation: 7.0%; ELG1 genotox: 2.0%; SMN2 splice up: -3.4%; Rab9 prom act: 0.3%

What do the screens show for `CCc1ccc(OCc2nc(-c3ccc(OC)c(OC)c3)no2)c(Br)c1`?
FLuc counter: -1.2%; SMN2 splice up: -9.1%
